Rows were chosen to be rich in hits. Some 5% of all compounds tested hit in one or more screens of this group.
SENP7 block: SENP7 protease inhibition; inhibition, % at 5 µM; recombinant SENP7, Z-RLRGG-aminoluciferin luminescence, 40 min; 330,000 compounds, 1.5% hits;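 active = inhibition above about 50% at the single test dose, limit read from the data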
Target sequence (Q9BQF6 706-1050 limits assumed): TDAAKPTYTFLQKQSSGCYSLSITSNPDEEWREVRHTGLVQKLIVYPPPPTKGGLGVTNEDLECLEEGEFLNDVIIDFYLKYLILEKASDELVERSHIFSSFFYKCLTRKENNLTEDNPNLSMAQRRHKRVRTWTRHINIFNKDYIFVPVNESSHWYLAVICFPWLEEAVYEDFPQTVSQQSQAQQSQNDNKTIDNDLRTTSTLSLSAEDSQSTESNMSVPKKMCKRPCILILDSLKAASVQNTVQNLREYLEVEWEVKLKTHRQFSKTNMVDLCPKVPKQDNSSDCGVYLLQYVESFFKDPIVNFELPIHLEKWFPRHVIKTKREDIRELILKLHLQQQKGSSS
AHR activator: activates the human aryl hydrocarbon receptor. P35869. AHR-responsive luciferase reporter cells, luminescence. activation, % at 5 µM. 320,000 compounds, 2.5% hits. AID 2796; in the data active = activation above about 47%
EBI2 antag: blocks human EBI2 receptor beta-arrestin signaling. AID 651636. inhibition, % at 5 µM. P32249. 360,000 compounds, 0.81% hits. EBI2 beta-arrestin recruitment, luminescence, 7a,25-OHC stimulated; in the data active = inhibition above about 38%;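 also: enzyme fragment complementation signal reports receptor beta-arrestin coupling in cells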
SENP8 block-1: inhibitors of human SENP8 protease; Q96LD8; recombinant SENP8, Nedd8 substrate fluorescence; inhibition, % at 20 µM; 360,000 compounds, 0.64% hits; in the data active = inhibition mostly above about 40%, no sharp cut-off; inactive = mostly below about 27%
Target sequence (Q96LD8 whole entry, looked up): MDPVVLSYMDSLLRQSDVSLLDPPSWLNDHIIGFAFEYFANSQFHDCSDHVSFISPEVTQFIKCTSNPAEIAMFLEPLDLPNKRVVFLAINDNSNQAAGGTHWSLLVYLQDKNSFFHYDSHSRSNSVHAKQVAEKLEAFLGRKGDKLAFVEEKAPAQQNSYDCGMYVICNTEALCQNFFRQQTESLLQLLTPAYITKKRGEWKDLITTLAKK
SENP8 block-2: SENP8 protease inhibition; Q96LD8; purified SENP8, Z-RLRGG-aminoluciferin cleavage, luminescence; inhibition, % at 10 µM; 330,000 compounds, 1.2% hits; in the data active = inhibition above about 50%
SENP6 block: SENP6 protease inhibition; Q9GZR1; Recombinant SENP6 catalytic domain, aminoluciferin luminescence; inhibition, % at 10 µM; 330,000 compounds, 1.8% hits;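 active = inhibition above about 50% at the single tested dose, limit read from the data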
Numbers stand for hits; n = inactive; x = no result given.

SMILES	SENP7 block	AHR activator	EBI2 antag	SENP8 block-1	SENP8 block-2	SENP6 block
C=CCn1c(SCC(=O)NC(=O)Cc2ccccc2)nnc1-c1ccccc1F	n	n	n	n	n	n
COc1ccc(CN2C(=O)C(C)Nc3ncnc(N4CCN(c5ccccn5)CC4)c32)cc1 (stereo unspecified)	n	n	62	n	n	n
O=C(C1CCN(S(=O)(=O)c2ccccc2)CC1)N1CCN(Cc2ccccc2)CC1	n	x	n	n	n	n
COc1ccc(NC(=O)c2cc3cccc(OC)c3oc2=Nc2ccc(C(=O)O)cc2)cc1OC	x	x	n	n	x	x
O=C(N/C(=C\c1ccc(Br)cc1)c1nc2ccccc2[nH]1)c1ccco1	n	75	n	n	n	n
FC(F)(F)c1ccccc1-c1nc(-c2ccncc2)no1	n	n	n	n	n	n
COc1cccc(NC(=O)c2cc3cccc(OC)c3o/c2=N\O)c1	82.3	62.9	x	x	n	n
CCCn1nc(NC(=O)c2cccs2)c2cc3cc(OC)ccc3nc21	n	66	n	n	n	n
C=C[C@]1(C)C=C2CCC3[C@](C)(CCC[C@@]3(C)C(=O)O)C2CC1 (stereo partly specified)	n	n	n	59.9	n	n
O=C(OCn1ncc(Br)c(Br)c1=O)c1ccccc1Cl	n	n	47	n	n	n
COc1ccc(C(O)c2nc(-c3cccc(NC(C)=O)c3)cs2)cc1 (stereo unspecified)	x	x	n	n	x	x
COc1ccccc1CNS(=O)(=O)CCNCCc1ccccc1	x	x	n	n	x	x
O=C(Nc1nc(-c2ccccc2)cs1)NC1CCCCC1	n	n	n	n	n	n
Cc1cc(N)n(-c2nc(-c3cccnc3)nc3ccccc23)n1	n	61.1	n	n	n	n
Cc1ccc(Nc2nc(N)nc(CSc3nccn3C)n2)c(C)c1	n	48.1	n	n	n	n
CCn1nc(NC(=O)CC(C)C)c2cc3cccc(C)c3nc21	n	n	n	n	n	n
Cn1ncc2c(N3CCC(Cc4ccccc4)CC3)ncnc21	n	73.3	n	n	n	n
COCCN(C(=O)Cc1coc2cc(C)c(C)cc12)c1c(N)n(Cc2ccccc2)c(=O)[nH]c1=O	n	n	n	n	n	n
COc1cc(OC)c2c(=O)cc(-c3cccnc3)oc2c1	x	62	n	n	x	x
CCC(=O)Nc1nnc(-c2cccs2)s1	n	74	n	n	n	n
CC1C(=O)N(Cc2cn(Cc3ccco3)nn2)CCS(=O)(=O)N1Cc1ccc(-c2ccccc2Cl)cc1 (stereo unspecified)	x	x	n	n	x	x
Cc1ccc(C)c(NC(=O)C(Sc2nc3ccc(C)cc3[nH]2)c2ccccc2)c1 (stereo unspecified)	n	n	n	n	n	n
CC(C)Oc1cccc(C(=O)C2CCCN(C(=O)CCn3cnnn3)C2)c1 (stereo unspecified)	n	n	n	n	n	n
CCc1ccccc1NC(=O)C1CCCN1C(=O)Nc1ccc(C)cc1 (stereo unspecified)	n	n	n	n	n	n
O=C1Nc2ccccc2N(C(=O)c2ccc3ccccc3c2)C1c1nc2ccccc2[nH]1 (stereo unspecified)	x	x	n	n	x	x
SMILES	SENP7 block	AHR activator	EBI2 antag	SENP8 block-1	SENP8 block-2	SENP6 block
O=C(CCc1nnc(Cc2ccc3c(c2)OCO3)o1)NC(c1ccccn1)C(F)(F)F (stereo unspecified)	n	n	n	n	n	n
Cc1nc(N)sc1C(=O)N/N=C/c1ccccc1[N+](=O)[O-]	n	58	n	n	n	n
CCC(Cc1ccccc1)NC(=O)c1ccc2nc(N3CCOCC3)sc2c1 (stereo unspecified)	n	59	n	n	n	n
O=C(NNc1nc(=O)c2cccnc2s1)c1ccccc1O	n	49.2	n	n	n	n
c1ccc2c(c1)[nH]c1c(N3CCOCC3)ncnc12	n	n	n	n	n	n
Cc1cc(NC(=O)C2CC2)n(-c2nc3ccccc3s2)n1	n	n	n	n	n	n
CCOC(=O)c1[nH]cc(-c2ccccc2)c1N1CCOCC1	n	49	n	n	n	n
CCCc1nnc(NC(=O)CCC(=O)Nc2ccc(Br)cc2)s1	n	n	n	n	n	n
O/N=C/c1cn(-c2ccccc2)nc1-c1cccnc1	n	51.2	n	n	n	n
CSC(=Nc1ccc(Cl)cc1)N[n+]1ccccc1	n	n	n	n	n	n
COC(=O)c1sccc1NC(=O)CN(C)NS(=O)(=O)c1ccc(F)cc1	n	n	n	n	n	n
COc1ccccc1OCCNc1cc(N2CCCCC2)ccc1[N+](=O)[O-]	n	69	n	n	n	n
CSc1ncc(CN2CCc3c([nH]c4ccccc34)C2C(C)(C)C)cn1 (stereo unspecified)	n	n	n	n	n	n
N#C/C(=N\Nc1ccc(S(=O)(=O)N2CCCCC2)cc1)C(N)=S	n	n	n	45	n	n
C=CCSc1n[nH]c2nc3c(c(=O)n12)C1(CCCC1)Cc1ccccc1-3	n	59	n	n	n	n
COc1cc([N+](=O)[O-])cc(/C=N/NC(=O)C(O)(c2ccccc2)c2ccccc2)c1O	n	n	n	50	n	n
COc1ccc(CCNC(=O)c2ccc(N(C)S(=O)(=O)c3ccc(C)cc3)cc2)cc1	n	n	n	n	n	n
CN(C)c1ccc(/C=C2/NC(=O)NC2=O)cc1	n	108	n	n	n	n
Cc1cc(C(F)(F)F)nc(Nc2nc(C)c3ccccc3n2)n1	n	58	n	n	n	n
CCS(=O)(=O)c1ncc(Cl)c(C(=O)Nc2ccc(S(=O)(=O)N3CCCC(C)C3)cc2)n1 (stereo unspecified)	n	n	50	n	n	n
CC(OC(=O)Cc1n[nH]c(=O)c2ccccc12)C(=O)N(C)c1ccccc1 (stereo unspecified)	x	x	n	n	x	x
COCCn1c(SCC(=O)NCC2CCCO2)nc2c([nH]c3ccccc32)c1=O (stereo unspecified)	n	59	n	n	n	n
Cc1ccc(OCCC(=O)OCC(=O)Nc2cc(S(=O)(=O)N(C)C)ccc2C)cc1	n	n	n	n	n	n
O=[N+]([O-])c1ccc(N/N=C/c2ccc[nH]2)cc1	x	61	n	n	x	x
CC1CC=CCC1(CO)CO (stereo unspecified)	x	x	n	n	x	x
SMILES	SENP7 block	AHR activator	EBI2 antag	SENP8 block-1	SENP8 block-2	SENP6 block
CC(C)Oc1ccc(CN2CCC2(C)C(=O)NCc2cccc3ccccc23)cc1 (stereo unspecified)	x	x	n	n	x	x
COc1ccc(N=C2S/C(=C\c3ccc(OCC(=O)O)cc3)C(=O)N2CCc2c[nH]c3ccccc23)cc1	n	x	n	n	n	n
COc1ccc(NCCC(O)c2ccc(Cl)cc2)cc1 (stereo unspecified)	n	n	n	n	n	n
CCOC(=O)C1(CCOc2ccccc2)CCN(Cc2ccc(OCC)c(CO)c2)CC1	x	n	n	n	x	x
CCCN(CCC)Cc1c(C(=O)N/N=C/c2cccs2)nnn1-c1nonc1N	n	n	n	n	n	n
O=C(CCSc1ccc(Br)cc1)Nc1cccnc1	n	n	n	n	n	n
CCn1ncc(Cl)c1C(=O)Nc1cc([N+](=O)[O-])ccc1OC	n	59.9	n	n	n	n
